Among the data in PubChem BioAssay (EPA / NIEHS) are AC50 and outcome values, retold here.

A short description of assay [1]: CCTE_Deisenroth_AIME_384WELL_CTox_Active: Cytotoxicity Assessment (CTOX) in CCTE's 384-well Estrogen Receptor Transactivation Assay with AIME metabolic competence (metabolism positive), Deisenroth Lab (AID 2284037; active means hit-call score of the fitted dose curve at least 0.9, where 1 is the maximum;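 further: chemicals first conditioned 2 h by alginate-bound induced rat liver S9 before cells; activity means signal loss indicating cell death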). Put shortly:
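Cytotoxicity in VM7Luc4E2 breast cells, 24 hour, measured as protease-substrate fluorescence loss, after 2-hour metabolic conditioning with induced rat hepatic S9 in alginate microspheres. Concentrations 0.002 - 200 uM, 10 points, bidirectional fitting.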

Assay [2] can be described thus: CCTE_Deisenroth_AIME_384WELL_CTox_Inactive: Cytotoxicity Assessment (CTOX) in CCTE's 384-well Estrogen Receptor Transactivation Assay without AIME metabolic competence (metabolism negative), Deisenroth Lab (AID 2284039; active means hit-call score of the fitted dose curve at least 0.9, where 1 is the maximum;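 further: cell viability via live-cell protease substrate cleaved to fluorescent probe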). The method, boiled down: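 VM7Luc4E2 human breast cells received conditioned medium from a 2 h incubation of chemical with alginate-water microspheres (no S9), then were exposed 24 h. Viability was read as protease-substrate cleavage to a fluorescent probe; loss of signal was fitted bidirectionally over 0.002–200 uM.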

Assay [3] can be described thus: CCTE_Shafer_MEA_dev_active_electrodes_number: CCTE's Neural Network Formation Assay for Number of Active Electrodes, Shafer Lab (AID 2284040; active means hit-call score of the fitted dose curve at least 0.9, where 1 is the maximum;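 on AC50: potency for loss of active electrodes versus DMSO so lower counts are hits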). The method, boiled down:
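Primary rat cortical neurons on 16-electrode MEA wells, exposed from day 0 through day 12 with compound renewed at DIV 5 and 9 feeds. Active electrodes (mean firing ≥5 spikes/min) counted at DIV 5, 7, 9, 12; trapezoidal AUC across days, loss-of-signal versus DMSO.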

Assay [4] has as its target Estrogen receptor (Homo sapiens) (UniProt P03372). The assay can be described thus: CCTE_Deisenroth_AIME_384WELL_LUC_Shift: CCTE's 384-well Estrogen Receptor Transactivation Assay with AIME metabolic competence data shift (ERTA luciferase; difference in metabolism positive and negative), Deisenroth Lab (AID 2284041).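 Further: shift is response with S9 minus without S9 so positive means metabolism raised ER signal.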 The method, boiled down: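 Test chemicals (0.002–200 uM, 10-point) were pre-incubated 2 h with alginate microspheres containing phenobarbital/beta-naphthoflavone-induced male Sprague Dawley rat liver S9 or water, then medium was transferred to VM7Luc4E2 cells for 24 h luciferase readout; shift = S9-positive minus S9-negative normalized response.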

The nature of assay [5]: CCTE_Shafer_MEA_dev_burst_rate: CCTE's Neural Network Formation Assay for Burst Rate, Shafer Lab (AID 2284042).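 On AC50: potency for loss of burst rate below DMSO control.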 Put shortly:
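Rat primary cortical cultures on PEI/laminin MEA; compound from plating, re-dosed at DIV 5, 9 media change. Single-electrode bursts/recording length, well mean of active electrodes; AUC over DIV 5–12 recordings; loss-of-signal vs DMSO.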

A short description of assay [6]: CCTE_Shafer_MEA_dev_bursting_electrodes_number: CCTE's Neural Network Formation Assay for Number of Bursting Electrodes, Shafer Lab (AID 2284043; active means hit-call score of the fitted dose curve at least 0.9, where 1 is the maximum;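 on AC50: potency is for loss of bursting electrodes relative to DMSO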). Put shortly:
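Read-out is the per-well number of electrodes bursting at least once every 2 minutes, recorded on days 5, 7, 9 and 12 and collapsed by trapezoidal area under the curve. Cultures were primary rat cortical neurons on MEA plates, treated continuously from plating.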

Assay [7] is described as follows: CCTE_Shafer_MEA_dev_per_burst_interspike_interval: CCTE's Neural Network Formation Assay for Burst Interspike Interval, Shafer Lab (AID 2284044).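 Further: mean spike spacing inside bursts as AUC over recordings on days 5 7 9 12.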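 On AC50: potency for a decrease of within-burst interspike interval below DMSO level.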 The method, boiled down: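 Neurons from rat cortex plated onto PEI-coated MEA wells with laminin […] at 1.5 x 10^5 cells/well, then treated from day 0. Media and compound fully replaced on DIV 5 and 9. Extracellular spontaneous firing recorded four times; interspike interval per burst summarised as AUC.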

The nature of assay [8]: CCTE_Shafer_MEA_dev_burst_duration_mean: CCTE's Neural Network Formation Assay for Mean Burst Duration, Shafer Lab (AID 2284045).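 On AC50: curve fitted for loss meaning shorter burst duration than DMSO.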 The method, boiled down:
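Read-out: average first-to-last-spike interval within single-electrode bursts, averaged over bursting electrodes per well, then summarised as area under the curve across days 5, 7, 9 and 12. Developing rat cortical networks were exposed from day 0.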

A short description of assay [9]: CCTE_Shafer_MEA_dev_interburst_interval_mean: CCTE's Neural Network Formation Assay for Mean Interburst Interval, Shafer Lab (AID 2284046).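 Further: well-mean interburst interval of bursting electrodes as AUC over four recording days; curve fitted for decrease in interburst interval relative to DMSO.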 Put shortly: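 Rat cortical neurons, 1.5 x 10^5 cells/well, 48-well MEA; compound from day 0 through DIV 12, media and treatment renewed DIV 5/9. Recordings DIV 5, 7, 9, 12; well-mean interburst interval → trapezoidal AUC, loss direction vs DMSO.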

Assay [10] concerns the target Estrogen receptor (Homo sapiens) (UniProt P03372). The assay can be described thus: CCTE_Deisenroth_AIME_384WELL_LUC_Inactive: CCTE's 384-well Estrogen Receptor Transactivation Assay without AIME metabolic competence (ERTA luciferase; metabolism negative), Deisenroth Lab (AID 2284038; active means hit-call score of the fitted dose curve at least 0.9, where 1 is the maximum;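 further: hits raise estrogen receptor luciferase signal so potencies reflect agonists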). The method, boiled down: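 Metabolism-negative mode: chemicals (10-point, 0.002–200 uM) held 2 h with alginate-water microspheres, then conditioned medium applied to VM7Luc4E2 cells for 24 h. Luciferase induction referenced to 17beta-estradiol.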

Molecules are shown by their SMILES. Where “and” joins values, the source holds several entries; their conditions need not be identical. Equal entries are not always repeated. Records with an inconclusive call do not appear. Where a structure was tested more than once in an assay, its records may differ in their call. Calls of active or inactive are those of the source. How the source made its calls, unless noted: active means hit-call score of the fitted dose curve at least 0.9, where 1 is the maximum; inactive means score below 0.9.

Sequence of Estrogen receptor (Homo sapiens) (P03372 whole entry, looked up): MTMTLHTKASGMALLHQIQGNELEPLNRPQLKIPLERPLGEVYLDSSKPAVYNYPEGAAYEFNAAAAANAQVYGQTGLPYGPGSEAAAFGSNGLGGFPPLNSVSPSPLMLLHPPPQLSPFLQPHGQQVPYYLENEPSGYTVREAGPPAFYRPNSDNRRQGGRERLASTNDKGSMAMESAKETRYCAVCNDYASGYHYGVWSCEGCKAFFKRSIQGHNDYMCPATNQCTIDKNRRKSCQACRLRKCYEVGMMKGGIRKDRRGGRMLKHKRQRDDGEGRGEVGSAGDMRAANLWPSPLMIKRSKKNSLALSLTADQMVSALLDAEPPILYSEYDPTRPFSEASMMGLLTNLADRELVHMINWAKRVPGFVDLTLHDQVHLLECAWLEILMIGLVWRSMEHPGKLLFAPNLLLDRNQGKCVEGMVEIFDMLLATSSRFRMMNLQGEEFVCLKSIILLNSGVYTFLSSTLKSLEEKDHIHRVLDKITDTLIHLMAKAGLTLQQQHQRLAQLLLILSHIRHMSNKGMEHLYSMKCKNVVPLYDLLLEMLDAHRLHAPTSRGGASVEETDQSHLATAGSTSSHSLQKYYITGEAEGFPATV

As for `CCCCNC(=O)OCC#CI`, the AC50 is 145 µM (active) in assay [1]; 124 µM (active) in [2]; 3.93 µM (active) and 1.81 µM (active) in [3]; 3.94 µM (active) and 1.33 µM (active) in assay [5]; 3.82 µM (active) and 1.48 µM (active) in assay [6]; 7.65 µM (active) and 1.63 µM (active) in assay [7]. The AC50 in assay [8] was 4.03 µM (active) and 1.28 µM (active); in assay [9], 3.24 µM (active) and 2.21 µM (active). Further, the result in [4] was inactive.
Regarding `COc1ccc(C(c2ccc(OC)cc2)C(Cl)(Cl)Cl)cc1`, the AC50 in [3] is 6.74 µM (active); in [6], 6.57 µM (active). Moreover, the result in assay [5], in [7], in [8] and in assay [9] was inactive.
Consider `CCCCOC(=O)c1ccccc1C(=O)OCCCC`, for which the AC50 is 75.1 µM (active) in assay [3] and 78.4 µM (active) in [6]. Also, the molecule was classed as inactive in [5], in assay [7], in [8] and in assay [9].
In the case of `C=CC1(C)OC(=O)N(c2cc(Cl)cc(Cl)c2)C1=O` (configuration not stated), the AC50 is 63.4 µM (active) in assay [10], 50 µM (active) in [3], 42.4 µM (active) in assay [4] and 21.6 µM (active) in assay [6]. Besides, the call in assay [2], in [5], in [7], in assay [8] and in assay [9] was inactive.
Turning to `CNC(=O)ON=CC(C)(C)SC`, the molecule was classed as inactive in assay [3], in [5], in assay [7], in assay [8] and in assay [9].
Turning to `N#Cc1nn(-c2c(Cl)cc(C(F)(F)F)cc2Cl)c(N)c1S(=O)C(F)(F)F` (configuration not stated), the outcome in assay [3], in [5], in assay [6], in assay [7], in assay [8] and in [9] was inactive.
`C=CCC1=C(C)C(OC(=O)C2C(C=C(C)C)C2(C)C)CC1=O` (configuration not stated): the call in [10], in assay [4], in [5], in assay [7], in assay [8] and in assay [9] was inactive. For the same molecule, the AC50 in [3] is 10 µM (active) and 14.8 µM (active); in assay [6], 5.72 µM (active) and 14.8 µM (active).
As to `O=C(O)COc1nc(Cl)c(Cl)cc1Cl`, the molecule was called inactive in [10] and in assay [4].
As for `O=C(O)c1nc(Cl)ccc1Cl`, the molecule was called inactive in assay [10] and in assay [4].
For the molecule `CCCCC(CC)COC(=O)c1ccccc1C(=O)OCC(CC)CCCC` (configuration not stated), the AC50 was 15 µM (active) and 7.34 µM (active) in assay [3]; 2.98 µM (active) and 6.34 µM (active) in assay [5]; 7.91 µM (active) and 6.07 µM (active) in [6]; 9.06 µM (active) in [7]; 3180 nM (active) in [8]; 12600 nM (active) in assay [9]. The call in assay [3], in assay [5], in assay [6], in [7], in [8] and in assay [9] was inactive.
For `CCOC(=O)CC(SP(=S)(OC)OC)C(=O)OCC` (configuration not stated), the AC50 in assay [3] is 17.1 µM (active) and 6.38 µM (active); in assay [5], 22.7 µM (active) and 2.98 µM (active); in assay [6], 14.9 µM (active) and 4.64 µM (active); in assay [7] it was 3.72 µM (active); in [9] it was 16.8 µM (active) and 15 µM (active). Besides, the result in assay [7] and in assay [8] was inactive.
On to `CN(C)C(=S)SSC(=S)N(C)C`, for which the AC50 in assay [3] is 0.011 µM (active); in assay [5], 12.7 nM (active); in assay [6], 0.00933 µM (active); in assay [7] it was 0.0227 µM (active); in assay [8], 1.55 nM (active); in [9], 11.6 nM (active).
`CC(C)(C)c1ccc(CSc2cnn(C(C)(C)C)c(=O)c2Cl)cc1`: the half-maximal activity concentration (AC50) in assay [1] was 19.8 µM (active); in assay [3], 0.0031 µM (active); in assay [5] it was 4.9 nM (active); in assay [6] it was 0.00281 µM (active); in assay [7], 0.00498 µM (active); in assay [8], 1.67 nM (active). Further, the AC50 in assay [9] was 3 nM (active). The molecule was classed as inactive in assay [2] and in assay [4].
In the case of `Oc1ccccc1-c1ccccc1`, the outcome in assay [1], in [10], in [2] and in assay [4] was inactive.
In the case of `CO/C=C(/C(=O)OC)c1ccccc1Oc1cc(Oc2ccccc2C#N)ncn1`, the concentration at half-maximal activity (AC50) was 1.52 µM (active) and 1.07 µM (active) in [3]; 1.14 µM (active) and 1.39 µM (active) in assay [5]; 1.42 µM (active) and 912 nM (active) in [6]; 2.3 µM (active) and 2.54 µM (active) in [7]; 1.55 µM (active) and 2.03 µM (active) in [8]; 2.29 µM (active) and 1.06 µM (active) in [9].

A word on the AC50: it is the concentration at which the activity in the assay is half-maximal.
